A structure can be active in one record and inactive in another. Calls of active or inactive are those of the source. The calls were made as follows: active = hit-call score of the fitted dose curve at least 0.9, where 1 is the maximum; inactive = score below 0.9.
Tests used:
[1] = molecular target: Transcription factor E2F1 (Homo sapiens) (UniProt Q01094); experiment: ATG_E2F_CIS: Attagene CIS-FACTORIAL HepG2 Assay for human E2F Transcription Factor 1 (AID 2282935); conditions: HepG2 Attagene cis-reporter, E2F reporter RNA transcripts; actives raise or lower the signal
Chain of Transcription factor E2F1 (Homo sapiens) (Q01094 whole entry, looked up): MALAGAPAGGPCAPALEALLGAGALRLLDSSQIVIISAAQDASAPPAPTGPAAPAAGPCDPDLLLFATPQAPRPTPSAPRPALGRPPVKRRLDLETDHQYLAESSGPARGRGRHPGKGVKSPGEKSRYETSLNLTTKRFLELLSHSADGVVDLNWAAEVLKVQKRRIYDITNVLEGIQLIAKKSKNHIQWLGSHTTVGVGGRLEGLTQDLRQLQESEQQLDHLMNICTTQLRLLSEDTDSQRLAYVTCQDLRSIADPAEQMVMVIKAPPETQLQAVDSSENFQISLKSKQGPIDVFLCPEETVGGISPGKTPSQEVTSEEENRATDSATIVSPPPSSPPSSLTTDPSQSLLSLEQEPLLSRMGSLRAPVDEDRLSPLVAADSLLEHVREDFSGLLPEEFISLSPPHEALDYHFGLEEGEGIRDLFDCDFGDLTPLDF
Summary of the method: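 HepG2 cells transiently transfected with multiplexed cis-element reporter units, dosed for 24 h. Reporter mRNA measured by RT-PCR, 6-FAM primer-extension labeling, HpaI digestion and capillary electrophoresis; bidirectional fit versus DMSO baseline.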

[2] = ATG_M_61_CIS: Attagene CIS-FACTORIAL HepG2 Assay for M61 Transcription Factor (Internal Marker) (AID 2282937); conditions: HepG2 Attagene CIS-FACTORIAL M61 internal marker reporter; actives raise or lower the signal
Summary of the method: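 Endogenous transcription factor activity in HepG2 is read through transiently transfected cis-element reporter units. After 24 h dosing, RNA undergoes reverse transcription, PCR and primer extension with 6-FAM before capillary electrophoresis; DMSO-referenced bidirectional fit.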

[3] = ATG_EGR_CIS: Attagene CIS-FACTORIAL HepG2 Assay for human Early Growth Response 1 (EGR1) (AID 2282938); conditions: HepG2 Attagene CIS-FACTORIAL EGR reporter mRNA; actives raise or lower the signal
Summary of the method: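 Activity is taken as induction or loss of reporter mRNA versus DMSO, fitted bidirectionally. Transcripts from cis-regulated reporter units in transiently transfected HepG2 were measured after 24 h by RT-PCR with capillary electrophoresis.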

[4] = ATG_M_19_CIS: Attagene CIS-FACTORIAL HepG2 Assay for M19 Transcription Factor (Internal Marker) (AID 2282939); conditions: HepG2 Attagene CIS-FACTORIAL M19 internal marker reporter; actives raise or lower the signal
Summary of the method: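 Internal marker readout, fitted in both directions against DMSO, from HepG2 cells carrying transfected cis-element reporter constructs; RT-PCR and capillary electrophoresis of reporter mRNA after 24 h exposure.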

[5] = ATG_ERE_CIS: Attagene CIS-FACTORIAL HepG2 Assay for Estrogen Response Element (ERE) (AID 2282940); conditions: HepG2 ERE cis-reporter, Attagene RNA transcript; actives raise or lower the signal
Summary of the method: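 After 24 h compound treatment, RNA from transfected HepG2 cells was reverse-transcribed, reporter cDNA PCR-amplified, FAM-labelled, HpaI-cut and resolved by capillary electrophoresis. ERE-driven cis reporter transcripts reflect endogenous factors; gain or loss scored against DMSO.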

[6] = ATG_Ets_CIS: Attagene CIS-FACTORIAL HepG2 Assay for human Erythroblast Transformation Specific (ETS) (AID 2282941); conditions: HepG2 ETS cis-reporter transcription, actives raise or lower the signal
Summary of the method: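 Steps: transfect HepG2 with multiple reporter units; treat compound 24 h; isolate RNA, DNase-treat, reverse-transcribe; PCR-amplify, label with 6-FAM, digest with HpaI; separate by capillary electrophoresis. Activity fitted both directions versus DMSO.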

[7] = molecular target: Hepatocyte nuclear factor 3-beta (Homo sapiens) (UniProt Q9Y261); experiment: ATG_FoxA2_CIS: Attagene CIS-FACTORIAL HepG2 Assay for human Forkhead box A2 (FOXA2) (AID 2282942); conditions: HepG2 cis-reporter transcription factor activity, 24 h; actives raise or lower the signal
Chain of Hepatocyte nuclear factor 3-beta (Homo sapiens) (Q9Y261 whole entry, looked up): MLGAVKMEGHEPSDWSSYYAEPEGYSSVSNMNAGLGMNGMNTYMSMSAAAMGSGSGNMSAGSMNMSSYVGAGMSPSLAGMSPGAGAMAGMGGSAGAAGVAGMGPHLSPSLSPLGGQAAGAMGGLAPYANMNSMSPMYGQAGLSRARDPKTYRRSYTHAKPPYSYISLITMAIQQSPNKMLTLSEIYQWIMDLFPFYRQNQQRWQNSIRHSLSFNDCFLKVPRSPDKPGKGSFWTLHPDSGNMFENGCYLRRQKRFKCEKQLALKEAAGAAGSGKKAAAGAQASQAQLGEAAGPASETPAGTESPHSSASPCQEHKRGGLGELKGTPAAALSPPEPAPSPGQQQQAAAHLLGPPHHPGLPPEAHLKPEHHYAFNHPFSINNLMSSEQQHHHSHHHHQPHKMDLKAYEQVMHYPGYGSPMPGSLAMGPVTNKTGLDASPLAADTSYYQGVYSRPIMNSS
Summary of the method: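 Reporter transcript induction is measured by fluorescence after capillary electrophoresis of RT-PCR products from HepG2 cells exposed 24 h. Cis-regulated reporter units report endogenous factor activity; curves fitted both directions against DMSO.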

[8] = ATG_FoxO_CIS: Attagene CIS-FACTORIAL HepG2 Assay for human Forkhead box O (FoxO) (AID 2282943); conditions: HepG2 Attagene cis-reporter, FoxO element, mRNA; actives raise or lower the signal
Summary of the method: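 HepG2 cells transiently transfected with cis-promoter-driven multiple reporter transcription units; 24 h after chemical dosing, reporter mRNA quantified by RT-PCR, fluorescent primer extension, HpaI digestion and capillary electrophoresis. Bidirectional fitting versus DMSO baseline.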

[9] = ATG_GATA_CIS: Attagene CIS-FACTORIAL HepG2 Assay for human GATA Binding Protein (AID 2282944); conditions: HepG2 GATA cis-element reporter, Attagene multiplex mRNA; actives raise or lower the signal
Summary of the method: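 Reporter transcripts from a GATA cis-regulated unit, among multiplexed reporters in transfected HepG2 cells, were measured by RT-PCR with capillary electrophoresis after 24 h dosing. Induction or loss scored relative to DMSO.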

[10] = ATG_GLI_CIS: Attagene CIS-FACTORIAL HepG2 Assay for human Zinc Finger Protein GLI1 (AID 2282945); conditions: HepG2, Attagene cis-factorial reporter mRNA, GLI element; actives raise or lower the signal
Summary of the method: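 HepG2 cells transiently transfected with cis-promoter multiplexed reporter units report endogenous transcription factor activity. After 24 h chemical exposure, reporter mRNA was quantified by RT-PCR, 6-FAM labelling, HpaI digestion and capillary electrophoresis, with bidirectional fitting against DMSO.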

[11] = molecular target: Bile acid receptor (Homo sapiens) (UniProt Q96RI1); experiment: ATG_IR1_CIS: Attagene CIS-FACTORIAL HepG2 Assay for human Nuclear Receptor Subfamily 1 Group H Member 4 (NR1H4), IR1 submotif (AID 2282946); conditions: IR1 reporter transcription, actives raise or lower the signal
Chain of Bile acid receptor (Homo sapiens) (Q96RI1 whole entry, looked up): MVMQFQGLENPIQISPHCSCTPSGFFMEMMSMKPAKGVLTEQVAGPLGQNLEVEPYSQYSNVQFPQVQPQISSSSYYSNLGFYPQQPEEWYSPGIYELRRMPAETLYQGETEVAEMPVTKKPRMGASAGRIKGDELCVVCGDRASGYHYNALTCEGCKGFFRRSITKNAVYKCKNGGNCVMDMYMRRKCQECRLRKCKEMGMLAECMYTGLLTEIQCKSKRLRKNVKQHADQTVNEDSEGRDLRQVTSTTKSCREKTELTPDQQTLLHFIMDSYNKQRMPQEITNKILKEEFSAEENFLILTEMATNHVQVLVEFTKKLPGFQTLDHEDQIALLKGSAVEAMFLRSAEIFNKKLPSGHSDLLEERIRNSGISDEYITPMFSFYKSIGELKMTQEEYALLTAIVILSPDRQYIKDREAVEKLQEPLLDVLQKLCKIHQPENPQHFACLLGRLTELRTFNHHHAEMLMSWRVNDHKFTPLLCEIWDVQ
Summary of the method: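 Transient MRTU transfection, HepG2; 24 h dosing; RNA → RT-PCR → 6-FAM primer extension → HpaI digest → capillary electrophoresis fluorescence. Gain/loss of signal fitted relative to DMSO.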

[12] = ATG_GRE_CIS: Attagene CIS-FACTORIAL HepG2 Assay for human Glucocorticoid Response Elements (GRE) (AID 2282947); conditions: HepG2 GRE cis-reporter, Attagene multiplex mRNA; actives raise or lower the signal
Summary of the method: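 HepG2 cells transiently transfected with multiple cis-promoter reporter units measure endogenous TF activity; 24 h compound exposure. Reporter mRNA quantified by RT-PCR, FAM labelling, HpaI digestion and capillary electrophoresis; bidirectional fit vs DMSO baseline.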

[13] = ATG_ISRE_CIS: Attagene CIS-FACTORIAL HepG2 Assay for human Interferon Regulatory Factor 1 (IRF1) binding to an Interferon-Stimulated Response Element (ISRE) (AID 2282948); conditions: HepG2 ISRE cis-reporter (Attagene), mRNA transcription readout; actives raise or lower the signal
Summary of the method: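 Transfected HepG2 (multiple reporter transcription units, cis elements) dosed 24 h. RNA → oligo(dT) RT → PCR → 6-FAM primer extension → HpaI → CE. DMSO = negative control/baseline.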

[14] = ATG_M_32_CIS: Attagene CIS-FACTORIAL HepG2 Assay for M32 Transcription Factor (Internal Marker) (AID 2282949); conditions: HepG2 Attagene cis-factorial M32 reporter, mRNA; actives raise or lower the signal;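 also: background control marker of the multiplexed CIS panel rather than a real target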
Summary of the method: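 Internal background marker read-out: RT-PCR/capillary electrophoresis fluorescence of reporter transcripts from transiently transfected HepG2 cells after 24 h chemical exposure. Activity fitted bidirectionally relative to DMSO negative control.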

[15] = ATG_M_06_CIS: Attagene CIS-FACTORIAL HepG2 Assay for M06 Transcription Factor (Internal Marker) (AID 2282950); conditions: HepG2 Attagene CIS-FACTORIAL M06 internal marker reporter; actives raise or lower the signal
Summary of the method: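 Serves as a background control readout. Transfected HepG2 exposed to compounds for 24 h, then reporter transcripts quantified by fluorescent RT-PCR and capillary electrophoresis. Both directions fitted against DMSO baseline.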

[16] = molecular target: Hepatocyte nuclear factor 6 (Homo sapiens) (UniProt Q9UBC0); experiment: ATG_HNF6_CIS: Attagene CIS-FACTORIAL HepG2 Assay for human Hepatocyte Nuclear Factor 6 (HNF6) (AID 2282952); conditions: HepG2 Attagene cis-factorial HNF6 reporter transcription; actives raise or lower the signal
Chain of Hepatocyte nuclear factor 6 (Homo sapiens) (Q9UBC0 whole entry, looked up, the tested form may be a part): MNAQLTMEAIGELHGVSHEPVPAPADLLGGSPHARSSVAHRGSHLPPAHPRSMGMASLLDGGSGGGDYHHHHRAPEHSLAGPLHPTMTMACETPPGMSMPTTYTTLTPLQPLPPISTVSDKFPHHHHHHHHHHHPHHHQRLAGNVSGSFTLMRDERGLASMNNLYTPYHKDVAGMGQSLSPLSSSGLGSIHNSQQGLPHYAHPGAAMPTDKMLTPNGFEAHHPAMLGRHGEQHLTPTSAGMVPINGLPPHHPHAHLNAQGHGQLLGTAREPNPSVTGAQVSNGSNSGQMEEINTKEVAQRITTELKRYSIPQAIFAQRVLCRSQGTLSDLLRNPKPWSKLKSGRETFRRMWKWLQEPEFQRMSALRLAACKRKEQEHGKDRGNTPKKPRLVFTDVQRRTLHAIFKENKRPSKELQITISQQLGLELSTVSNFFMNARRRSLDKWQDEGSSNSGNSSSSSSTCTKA
Summary of the method: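 Reporter mRNA induction or loss in HepG2 after 24 h exposure; transient cis-MRTU transfection; fragments quantified by capillary electrophoresis; bidirectional analysis, DMSO as negative control.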

[17] = ATG_MRE_CIS: Attagene CIS-FACTORIAL HepG2 Assay for human Metal Responsive Element (MRE) (AID 2282954); conditions: HepG2 MRE cis-reporter transcription, Attagene multiplex; actives raise or lower the signal
Summary of the method: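 HepG2 cells transiently transfected with multiple cis-element reporter units measure endogenous MTF1-driven transcription. After 24 h compound exposure, reporter mRNA is quantified by RT-PCR with 6-FAM labelling, HpaI digestion and capillary electrophoresis; bidirectional fits versus DMSO.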

[18] = ATG_E_Box_CIS: Attagene CIS-FACTORIAL HepG2 Assay for human Enhancer Box (E-box) (AID 2282936); conditions: HepG2 E-box cis-reporter transcription, actives raise or lower the signal
Summary of the method: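 HepG2 cells transiently transfected with multiplexed cis-element reporter units sensing endogenous transcription factor activity; 24 h compound exposure. Reporter mRNA measured by RT-PCR, 6-FAM primer extension, HpaI digestion and capillary electrophoresis; bidirectional fit versus DMSO.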

[19] = molecular target: Hypoxia-inducible factor 1-alpha (Homo sapiens) (UniProt Q16665); experiment: ATG_HIF1a_CIS: Attagene CIS-FACTORIAL HepG2 Assay for human Hypoxia Inducible Factor 1 (HIF1A) (AID 2282951); conditions: HepG2 Attagene cis-factorial HIF1a reporter transcription; actives raise or lower the signal
Chain of Hypoxia-inducible factor 1-alpha (Homo sapiens) (Q16665 whole entry, looked up): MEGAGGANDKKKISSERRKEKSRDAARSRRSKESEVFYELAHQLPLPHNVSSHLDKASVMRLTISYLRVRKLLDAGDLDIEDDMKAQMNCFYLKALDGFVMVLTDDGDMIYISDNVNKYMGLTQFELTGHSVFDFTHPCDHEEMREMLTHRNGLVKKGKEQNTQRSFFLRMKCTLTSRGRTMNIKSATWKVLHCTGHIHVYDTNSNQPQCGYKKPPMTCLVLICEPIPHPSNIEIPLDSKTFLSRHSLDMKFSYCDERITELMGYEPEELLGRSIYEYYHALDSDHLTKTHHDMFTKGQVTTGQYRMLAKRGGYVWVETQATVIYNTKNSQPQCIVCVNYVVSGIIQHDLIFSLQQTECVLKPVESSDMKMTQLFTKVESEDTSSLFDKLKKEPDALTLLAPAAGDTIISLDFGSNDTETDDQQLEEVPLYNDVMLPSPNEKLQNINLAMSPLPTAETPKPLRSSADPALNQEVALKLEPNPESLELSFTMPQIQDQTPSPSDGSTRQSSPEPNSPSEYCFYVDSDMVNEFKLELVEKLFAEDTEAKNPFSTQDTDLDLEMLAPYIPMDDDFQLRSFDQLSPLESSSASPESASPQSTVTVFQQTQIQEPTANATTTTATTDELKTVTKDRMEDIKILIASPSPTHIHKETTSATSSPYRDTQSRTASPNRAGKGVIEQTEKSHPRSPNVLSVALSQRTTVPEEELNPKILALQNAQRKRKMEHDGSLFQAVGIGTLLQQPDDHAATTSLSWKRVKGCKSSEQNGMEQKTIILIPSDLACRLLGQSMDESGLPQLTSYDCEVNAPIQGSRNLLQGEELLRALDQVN
Summary of the method: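 Fluorescence intensity of capillary-separated, 6-FAM-labelled reporter amplicons gives mRNA induction in HepG2 cells carrying transfected cis-promoter reporter units; cells exposed 24 h, responses fitted up or down from DMSO.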

[20] = molecular target: Heat shock factor protein 1 (Homo sapiens) (UniProt Q00613); experiment: ATG_HSE_CIS: Attagene CIS-FACTORIAL HepG2 Assay for human Heat Shock Transcription Factor 1 (HSE) (AID 2282953); conditions: HepG2 HSE cis-reporter, Attagene RNA transcription; actives raise or lower the signal
Chain of Heat shock factor protein 1 (Homo sapiens) (Q00613 whole entry, looked up): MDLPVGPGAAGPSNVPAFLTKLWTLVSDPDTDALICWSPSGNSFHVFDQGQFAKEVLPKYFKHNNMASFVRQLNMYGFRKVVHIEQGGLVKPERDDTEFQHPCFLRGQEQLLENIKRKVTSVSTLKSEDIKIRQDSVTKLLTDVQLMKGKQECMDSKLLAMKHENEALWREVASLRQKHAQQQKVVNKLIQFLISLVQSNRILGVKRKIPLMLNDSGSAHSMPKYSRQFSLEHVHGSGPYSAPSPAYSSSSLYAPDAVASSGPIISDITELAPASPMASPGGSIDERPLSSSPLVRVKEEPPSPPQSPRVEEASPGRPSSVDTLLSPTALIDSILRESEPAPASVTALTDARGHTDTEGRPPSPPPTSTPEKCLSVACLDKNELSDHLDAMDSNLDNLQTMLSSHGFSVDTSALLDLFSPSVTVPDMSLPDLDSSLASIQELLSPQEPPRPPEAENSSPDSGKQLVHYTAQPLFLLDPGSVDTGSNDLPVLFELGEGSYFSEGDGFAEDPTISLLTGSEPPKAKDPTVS
Summary of the method: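 Endogenous transcription factor activity in transiently transfected HepG2, read as reporter mRNA by RT-PCR with fluorescent capillary electrophoresis after 24 h. Gain or loss of signal fitted versus DMSO baseline.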

Measured: AC50

FC(F)(I)C(F)(F)C(F)(F)C(F)(F)I
active: [5] 0.291 µM
not listed: [18] | [19] | [20]
inactive: all other assays above

FC(F)(F)C(F)(F)C(F)(F)N(C(F)(F)C(F)(F)C(F)(F)F)C(F)(F)C(F)(F)C(F)(F)F
not listed: [1]
inactive: all other assays above

Cc1cc(C)cc(O)c1
not listed: [2] | [11]
inactive: all other assays above

CCCCOCCOCCOC(=O)CCCCC(=O)OCCOCCOCCCC
not listed: [2] | [15] | [18] | [20]
inactive: all other assays above

C=CC/C=C/C/C=C/C/C=C/C
not listed: [18]
inactive: all other assays above

C=CC(F)(F)C(F)(F)C(F)(F)C(F)(F)C(F)(F)C(F)(F)C(F)(F)C(F)(F)F
not listed: [2] | [20]
inactive: all other assays above

FC(F)(F)C(F)(F)C(F)(F)C(F)(F)CCI
inactive: [1] | [2] | [3] | [4] | [5] | [6] | [7] | [8] | [9] | [10] | [12] | [13] | [14] | [15] | [19] | [16] | [17]
active: [5] 16.3 µM

O[Si](c1ccccc1)(c1ccccc1)c1ccccc1
active: [5] 12.8 µM | [10] 134 µM | [11] 10.2 µM | [17] 33.3 µM
not listed: [18] | [19]
inactive: all other assays above

CCc1c(Br)c(Br)c(Br)c(Br)c1Br
not listed: [2] | [18] | [19]
inactive: all other assays above

CS(C)(=O)=O
not listed: [15] | [18] | [19]
inactive: all other assays above

O=C(OCCOCCOCCOC(=O)c1ccccc1)c1ccccc1
active: [5] 0.62 µM
not listed: [2] | [15]
inactive: all other assays above

OC[C@@H](O)[C@@H](O)[C@H](O)[C@@H](O)CO
active: [5] 30.6 µM
inactive: [18] | [2] | [3] | [4] | [5] | [6] | [7] | [8] | [9] | [10] | [13] | [14] | [15] | [19] | [16] | [20] | [17]

CCN(Cc1cccc(S(=O)(=O)O)c1)c1ccc(C(=C2C=CC(=[N+](CC)Cc3cccc(S(=O)(=O)O)c3)C=C2)c2ccc(O)cc2S(=O)(=O)[O-])cc1
active: [5] 16.8 µM
not listed: [1] | [15] | [20]
inactive: all other assays above

OCC(F)(F)C(F)(F)C(F)(F)C(F)F
not listed: [1] | [18] | [20]
inactive: all other assays above

Reference: PubChem BioAssay (EPA / NIEHS)
